# L3MBTL1 inh = inhibitors of human L3MBTL1; Q9Y468; AlphaScreen L3MBTL1–H3K9me1 peptide binding; Potency, µM (top dose mostly 57.1 µM), for inactives: at the highest dose activity, negative = inhibition, actives largely listed as inhibitors; hit rate 0.66% among 230,000; AID 485360; also: nearly all actives have a fitted effect of over 60% in size
#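 Displacement of a biotinylated histone H3(1-15) peptide monomethylated at Lys9 (75 nM) from L3MBTL1 (50 nM) was measured by AlphaScreen after a 30 min room-temperature compound incubation; cefsulodin titration served as intraplate control.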
# KDM4E inh = inhibitors of human JMJD2E histone demethylase | JMJD2E catalytic domain, FDH-coupled NADH fluorescence (FDH is formaldehyde dehydrogenase) | Potency, µM (highest dose often 57.1 µM), inactives show top-dose activity change, negative = inhibition, most hits filed as inhibitors | hit rate 1.6% among 230,000 | B2RXH2; active = well fitted inhibition curve with a large enough effect, not every such curve was filed as active; inconclusive = small, poorly fitted or top-dose-only effect, or another doubt; inactive = no such curve, though single readings can be large or run the other way;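 also: 0% = wells with enzyme and -100% = buffer wells without enzyme; nearly all actives have a fitted effect of over 50% in size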
# Target sequence (B2RXH2 1-337 limits assumed): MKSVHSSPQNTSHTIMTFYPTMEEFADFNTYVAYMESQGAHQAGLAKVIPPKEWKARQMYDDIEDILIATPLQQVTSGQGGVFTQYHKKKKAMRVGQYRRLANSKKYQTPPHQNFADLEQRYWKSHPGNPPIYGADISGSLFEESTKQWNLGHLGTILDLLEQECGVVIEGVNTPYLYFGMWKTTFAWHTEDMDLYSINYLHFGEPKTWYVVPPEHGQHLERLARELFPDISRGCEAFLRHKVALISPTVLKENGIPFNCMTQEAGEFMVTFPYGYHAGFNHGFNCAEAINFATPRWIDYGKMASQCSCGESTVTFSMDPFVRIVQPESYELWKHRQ
# RECQ1 inh = inhibitors of human RECQ1 DNA helicase. P46063. RECQ1 DNA unwinding, red fluorescence kinetic read. Potency, µM (series often up to 57.3 µM), inactives show at the highest dose activity, negative = inhibition, actives largely listed as inhibitors. hit rate 0.54% among 240,000;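 also: plate controls were vehicle for no effect and no enzyme for full effect; nearly all actives have a fitted effect of over 30% in size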
#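 50 nM RECQ1T1 preincubated 15 min with compound in Tris pH 8.0 buffer with MgCl2, DTT, Tween-20 and 2.5 ug/ml poly(dI-dC); started with 200 nM TAMRA/BHQ-2 forked duplex and 2 mM ATP. Unwinding read as fluorescence (525/598 nm), two reads 2 h apart.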
# BLM helicase inh = blocks DNA unwinding by human BLM helicase; Potency, µM (top dose mostly 56.1 µM), for the others: at the highest dose activity change, negative = inhibition, hits mostly inhibitors; AID 2528; recombinant BLM DNA unwinding, fluorescence dequenching; P54132; hit rate 0.2% among 350,000;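 also: plate controls were vehicle for no effect and no enzyme for full effect; nearly all actives have a fitted effect of over 35% in size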
# GCN5L2 inh = blocks human GCN5L2 histone acetyltransferase. Q92830. GCN5L2 HAT assay, ThioGlo1 CoA-SH fluorescence. Potency, µM (highest dose often 58.9 µM), without a hit: top-dose activity change, negative = inhibition, most hits filed as inhibitors. hit rate 0.21% among 390,000. AID 504327
#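 qHTS, 1536-well. 20nM enzyme, pH 7.5 HEPES/EDTA/Tween-20 buffer; 15 min compound preinc., RT. Start: 75uM H3(1-25), 70uM AcCoA, 50uM ThioGlo1. Read Ex340/Em540 at t=0 (autofluorescence flag) and t=20 min.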
# APEX1 inh = blocks human APE1 abasic DNA cleavage | AID 2517 | recombinant APE1, TAMRA/BHQ-2 abasic DNA cleavage fluorescence | P27695 | hit rate 0.35% among 350,000 | Potency, µM (top dose mostly 65.8 µM), for the others: top-dose activity change, negative = inhibition, most hits filed as inhibitors;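 also: plate controls were vehicle for no effect and reference inhibitor for full effect; nearly all actives have a fitted effect of over 55% in size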
# Target sequence (P27695 whole entry, looked up): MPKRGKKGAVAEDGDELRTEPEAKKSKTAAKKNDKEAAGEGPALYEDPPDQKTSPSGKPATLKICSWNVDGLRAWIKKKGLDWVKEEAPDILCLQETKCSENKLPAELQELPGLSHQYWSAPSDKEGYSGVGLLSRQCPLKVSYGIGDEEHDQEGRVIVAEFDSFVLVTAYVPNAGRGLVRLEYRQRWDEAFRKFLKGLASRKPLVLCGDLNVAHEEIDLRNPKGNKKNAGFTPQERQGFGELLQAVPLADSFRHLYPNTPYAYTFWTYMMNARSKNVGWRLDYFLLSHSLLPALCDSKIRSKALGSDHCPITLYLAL
#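 Compound pre-exposure to 0.75 nM APE1, 15 min at ambient temperature. Reaction initiated with 50 nM TAMRA/BHQ-2 THF substrate, read immediately in kinetic mode, 525 nm excitation, 598 nm emission.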
# Numbers without * were called inactive; i = inactive; ? = inconclusive; . = not tested or not shown; ! = repeats disagree; [ ] = dose if it differs, or a comment. Only a selection was taken, and hits are over-represented in it overall. Unless noted, calls follow the shape of the dose curve; as a rule, active = well fitted curve in the direction sought with a large enough effect; inconclusive = small, poorly fitted or top-dose-only effect, or another doubt; inactive = no such curve, though single readings can be large; an effect the other way counts as inactive or inconclusive. Unless noted, % is scaled to controls: 0 for no effect and ±100 for the full control effect; potency is read from the fitted curve at half-maximal effect.
SMILES,L3MBTL1 inh,KDM4E inh,RECQ1 inh,BLM helicase inh,GCN5L2 inh,APEX1 inh
CCCCCCCCCCCCCCCCCC(=O)OCC(C)O (centres undefined),.,.,-4%,-6%,5%,?
CCN(CC)S(=O)(=O)c1ccc(N/N=C(\C)c2ccc(OC)cc2O)nc1,.,32µM*,-12%,-10%,-28%,-8%
COc1ccc(CNC(=O)c2cc3c(=O)n4ccccc4nc3n(Cc3cccnc3)c2=N)cc1,.,?,14µM*,-10%,-1%,16%
COC(=O)C1=C[C@@H](C(=O)OC)[C@@H]2C3=C(C(=O)C2(C)C)[C@H](c2ccccc2)[C@@H]2C(=O)N(c4ccccc4)C(=O)[C@@H]2[C@@H]3C1,.,.,-2%,-2%,.,-7%
CCOC(=O)C1=C(C)N=C2c3ccccc3C(=O)C2C1c1ccccc1 (centres undefined),-11%,-2%,-2%,-6%,-6%,-7%
CCc1ccc[n+](-c2[nH]c(=O)sc2/C=N/NC([S-])=Nc2ccccc2)c1,-24%,3.5µM*,0%,3%,1%,1%
COC(=O)NC(c1cccc(C)c1)[C@@]1(C(=O)OC)CCCC1=O (some centres undefined),.,.,14%[11.5 µM],1%[12.4 µM],.,?
O=C(N/N=C/c1cc(Cl)cc([N+](=O)[O-])c1O)c1cc(-c2ccccn2)nc2ccccc12,.,22µM*,-10%,-12%,-5%,1%
CNc1ccc(Br)cc(C(=O)/C=C/c2ccc(OC)cc2OC)c1=O,?,?,-15%,?,-20%,-9%
CC(=O)NCCNc1ncnc2ccc(-c3ccoc3)cc12,.,.,i,1%,25µM*,-6%
Cc1ccc(Cl)cc1Nc1nc(-c2sc(NC(=O)c3ccco3)nc2C)cs1,-10%,25µM*,i,-5%,-19%,?
Cc1c(NC(=O)c2cc([N+](=O)[O-])ccc2N2CCOCC2)cccc1-c1nc2ccccc2o1,.,.,.,-5%,-2%,.
O=C1NC(=O)/C(=C/c2ccc(-c3cccc([N+](=O)[O-])c3)o2)S1,-1%,.,.,?,-14%,13µM*
COc1ccc(-n2nc(C(=O)NCC(=O)NC(C)C)c3ccccc3c2=O)cc1Cl,.,.,.,-2%,7.1µM*,-5%
O=C(O)CCCCCN1C(=O)/C(=C\c2ccncc2)SC1=S,7%,?,-9%,2%,0%,-2%
CCCn1cnnc1CNC(=O)C1CCC(=O)N(CCCc2ccccc2)C1 (centres undefined),.,.,.,1%,-2%,25%
COc1cc(/C=N/NC(=O)c2cncc(Br)c2)cc([N+](=O)[O-])c1O,32µM*,7.9µM*,6%,-12%,?,-5%
N#Cc1nc(COc2ccccc2Cl)oc1N1CCCCCC1,-3%,-7%,-1%,-7%,-2%,0%
O=C(O)c1ccc(C2CCCCC2)cn1,18µM*,?,-2%,-11%,-4%,15%
Cc1ccc(NC(=O)c2cc(-c3ccco3)nc3ccccc23)cc1S(=O)(=O)N1CCOCC1,-8%,16µM*,?,-19%,?,?
N=C1/C(=C/c2ccco2)C(=O)N=C2SC(CC(=O)N3CCCC3)=NN12,.,.,.,-27%,-28%,-27%
O=C(N/N=C\c1ccc(-c2ccccc2[N+](=O)[O-])o1)C1COc2cc3ccccc3cc2O1 (centres undefined),-15%,-7%,-4%,-9%,22µM*,-9%
C[C@H]1c2cccc(O)c2C(O)=C2C(=O)[C@]3(O)C(O)=C(C(N)=O)C(=O)[C@@H](N(C)C)[C@@H]3[C@@H](O)[C@@H]21,.,20µM*,?,-5%,?,?
S=c1nc(-c2ccccc2)[nH]n1-c1ccccc1,-1%,?,-11%,-4%,13µM*,17%
CCCCC[C@H](O)/C=C/C=C\C/C=C\CCCCCCC(=O)O,.,8%,-10%,-2%,.,3%
SMILES,L3MBTL1 inh,KDM4E inh,RECQ1 inh,BLM helicase inh,GCN5L2 inh,APEX1 inh
NC(=O)c1ccc(N=C2C(=O)Nc3ccc([N+](=O)[O-])cc32)cc1,?,-4%,i,32µM*,-10%,-3%
O=[N+]([O-])c1cc(Br)cc(C=Nc2ccc3c(c2)OCO3)c1O,-10%,?,?,14µM*,-8%,-5%
N#Cc1ccc(NCC(=O)Nc2ccc(S(=O)(=O)N3CCCCC3)cc2)cc1,6%,.,.,.,-6%,0%
CC(=O)NC1CCCc2c1cnn2-c1ccc(C(C)(C)C)cc1 (centres undefined),3%,.,.,0%,-6%,14%
CCn1c(C)nc2cc(C(=O)NN=C(C)c3ccc(C#N)cc3)ccc21,11%,.,.,.,-4%,3%
COCCC(=O)N1CCC(Oc2ccc(C(=O)N3CCCCC3COC)cc2)CC1 (centres undefined),.,.,.,-2%,0%,-4%
CCCC1=NN2C(=N)/C(=C\c3cc(C)n(-c4cccc(C)c4)c3C)C(=O)N=C2S1,-1%,8.9µM*,0%,1%,1%,1%
COc1ccc(-n2c(Cc3cccn3C)nnc2SCC(=O)N2CCCC2)cc1,-1%,-4%,-2%,3%,3%,-2%
Cc1cc(/C=C(\C#N)C(=O)Nc2ccccc2)c(C)n1-c1ccc2c(c1)OCO2,-6%,25µM*,-13%,-7%,-7%,-4%
CC(C)(S)[C@@H](N)C(=O)O,3%,2.2µM*,-6%,6%,-4%,12%
COc1ccc(CCNC(=O)C2c3ccccc3C(=O)N2Cc2ccccc2)cc1OC (centres undefined),.,.,.,-1%,-2%,.
COc1ccc(C(=O)N(Cc2ccco2)Cc2ccco2)cc1,.,.,.,1%,-4%,.
N#Cc1cnn(-c2ccccc2)c1NC(=O)c1ccccc1F,-9%,.,.,.,0%,15%
Cc1ccc(S(=O)(=O)N(CC(=O)O)Cc2ccco2)cc1,.,-16%,-19%,-3%,0%,14µM*
c1cc2[nH]snc2c2nc(C3CC3)nc12,0%,20µM*,17%,-1%,-7%,2%
O=c1cnnc(N/N=C/c2ccccn2)[nH]1,.,3.5µM*,i,-2%,2%,1%
COc1ccc(CNc2ncnc3ccc(-c4ccoc4)cc23)c(OC)c1,.,.,-4%,4%,-19%,-2%
